# Assay outcomes from PubChem.
# A selection: hits, their analogues and other compounds. The true share with any hit is near 5.9%.
# GALK inh: blocks human galactokinase activity; P51570; Purified GALK, Kinase-Glo residual ATP luminescence; Potency, µM (doses to about 57.5 µM), most hits filed as inhibitors; hit rate 0.007% among 270,000; AID 1868
#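 Luminescence from leftover ATP (Ultra-Glo luciferase/luciferin) served as read-out after a 1 h room-temperature reaction of 5 nM GALK with 35 uM ATP and 100 uM galactose.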
# rTrxR1 inhibitor: rat TrxR1 inhibition; O89049; recombinant rTrxR1, NADPH fluorescence consumption, selenite substrate; Potency, µM (top dose mostly 114 µM), usual class: inhibitors; hit rate 1% among 390,000; AID 588453; further: nearly all actives have a fitted effect of over 65% in size
#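 Rat TrxR1 (90 nM in the dispensed reagent) was pre-reduced with 400 uM NADPH for 5 min at room temperature, then incubated with compound for 15 min. After 400 uM selenite was added, NADPH fluorescence (Ex 340/Em 450 nm) was followed for 8 min.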
# FBPA coupling cs: inhibits coupling enzyme system, counter-screen for aldolase hits; AID 2472; activity change, negative = inhibition, % at 58.2 µM, hits read low; hit rate 0.67% among 290,000; coupling enzyme system counterscreen, AmpLite Red fluorescence; in the data active means activity change below about -30%
#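 Compounds tested against the coupling enzymes alone at 57.5 uM final; readout was AmpLite Red fluorescence (525/598 nm) after 20 min at RT.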
# VP16 counter: counter-screen for ROR gamma inhibitors: Gal4-VP16 reporter; Drosophila S2 Gal4-VP16 UAS-luciferase, luminescence, 20 h; hit rate 3.5% among 310,000; Potency, µM (top dose mostly 53.6 µM), actives largely listed as inhibitors; AID 2546;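 further: Gal4-VP16 expression switched on by copper sulfate through the metallothionein promoter; nearly all actives have a fitted effect of over 50% in size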
# RORgamma inh: blocks mouse ROR gamma transcriptional activity. Drosophila S2 Gal4-RORgamma UAS-luciferase reporter, 20 h. P51450. hit rate 5.4% among 310,000. Potency, µM (highest dose often 53.6 µM), hits mostly inhibitors; further: nearly all actives have a fitted effect of over 60% in size
# Target sequence (P51450 whole entry, looked up, the tested form may be a part): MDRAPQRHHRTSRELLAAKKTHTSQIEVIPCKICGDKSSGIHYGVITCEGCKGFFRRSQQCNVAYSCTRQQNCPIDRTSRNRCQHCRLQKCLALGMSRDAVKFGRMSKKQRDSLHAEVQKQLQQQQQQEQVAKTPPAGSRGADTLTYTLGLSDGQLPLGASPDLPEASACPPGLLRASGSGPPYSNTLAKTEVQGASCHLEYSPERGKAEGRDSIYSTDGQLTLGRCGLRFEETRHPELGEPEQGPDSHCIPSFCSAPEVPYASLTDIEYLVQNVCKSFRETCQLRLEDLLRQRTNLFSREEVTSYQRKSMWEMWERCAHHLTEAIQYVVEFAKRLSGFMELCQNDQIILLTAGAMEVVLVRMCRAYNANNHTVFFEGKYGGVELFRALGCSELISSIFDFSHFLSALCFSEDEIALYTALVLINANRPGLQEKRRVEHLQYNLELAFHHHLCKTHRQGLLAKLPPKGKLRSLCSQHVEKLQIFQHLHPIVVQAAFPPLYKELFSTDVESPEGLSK
#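 ROR gamma transcriptional activity was tracked as Gal4-UAS luciferase output in stably transfected Drosophila Schneider cells, with compound added 1 hr before 700 uM copper sulfate induction and a 20 hr ambient-temperature incubation.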
# TrxR1 substrate: is turned over as a substrate by rat TrxR1; O89049; purified TrxR1 substrate turnover, NADPH consumption readout; Potency, µM (top dose mostly 114 µM); hit rate 0.01% among 390,000; further: nearly all actives have a fitted effect of over 50% in size
#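 Rat TrxR1, dispensed at 90 nM, was prereduced with 400 uM NADPH (final) for 5 min at ~22 deg C, then incubated with compound 15 min before 400 uM selenite. A first-read NADPH fluorescence drop versus no-compound background flagged substrates.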
# A number is an active result; – = inactive; ? = inconclusive; · = not tested or not shown; [ ] = another dose, or the depositor's remark. Unless noted, the call rests on the fitted dose curve; in most records, active means well fitted curve in the direction sought with a large enough effect; inconclusive means small, poorly fitted or top-dose-only effect, or another doubt; inactive means no such curve, though single readings can be large; an effect the other way counts as inactive or inconclusive.
SMILES,GALK inh,rTrxR1 inhibitor,FBPA coupling cs,VP16 counter,RORgamma inh,TrxR1 substrate
COc1ccc(/C=N/NC(=O)c2cc3c(OC)ccc(OC)c3[nH]2)cc1O,–,–,–,?,–,–
COc1cccc2c1C(=O)c1c(O)c3c(c(O)c1C2=O)CC(O)(C(=O)CO)CC3OC1CC(N(C)C)C(O)C(C)O1 (configuration not stated),·,–[11.4 µM],·,·,·,–
Cc1cccc(/C=N/NC(=O)c2ccc(Br)cc2)c1,–,–,–,–,18µM,–
CCOc1ccc(NC(=O)C(c2ccccn2)N(C(=O)CCl)c2ccc(OCC)cc2)cc1 (configuration not stated),–,79µM,–,–,–,–
CC(=O)Nc1cccc(NC(=S)Nc2cccc3ccccc23)c1,–,–,·,?,13µM,–
Cc1nc(NCc2ccc(S(N)(=O)=O)cc2)c2c(C)c(C)sc2n1,–,–,–,–,–,–
CC(C)N1CCc2nc(SCC(=O)Nc3cccc(F)c3)[nH]c(=O)c2C1,·,–,·,·,·,–
O=C(NCc1ccccc1Cl)c1nnc(Cc2ccc(Cl)cc2)o1,·,–,·,·,·,–
NC(=O)c1ccc(-c2ccc(Br)cc2)o1,–,–,–,–,–,–
COC(=O)c1cc(C(=O)OC)cc(N2C(=O)CC(NNC(=O)c3ccccc3Cl)C2=O)c1 (configuration not stated),–,–,–,–,–,–
COc1ccccc1C(CNC(=O)C1CCN(C(=O)Nc2ccccc2)CC1)N1CCCC1 (configuration not stated),·,–,·,·,·,–
O=C(OCC(=O)N1CCC(Cc2ccccc2)CC1)c1ccccc1F,·,–,·,·,·,–
CC(C)(C)C1CCc2c(sc(NC(=O)c3ccccc3F)c2C(=O)NCc2ccco2)C1 (configuration not stated),·,–,·,·,·,–
O=C(CSc1nc2nn(-c3ccccc3)c(=O)c-2c2n1CCCCC2)Nc1ccc(F)cc1F,·,–,·,·,·,–
Cc1nnc(SCC(=O)Nc2ncc(Cl)cc2Cl)n1Cc1ccccc1,–,–,–,?,4µM,–
CCCn1nnc(NC(=S)NC(=O)C(C)(C)C)n1,–,–,–,8.9µM,3.5µM,–
Cc1ccccc1NC(=S)NCCc1ccccn1,–,?,–,?,15.8µM,–
O=C(NCC1CCCO1)Nc1cccc(Cl)c1 (configuration not stated),–,–,–,–,–,–
CCOC(=O)N1CCN(C(=O)c2cc(COc3ccc4ncccc4c3)on2)CC1,–,–,–,7.08µM,?,–
CC1CCN(c2ccccc2NC(=O)c2ccc([N+](=O)[O-])o2)CC1,–,–,–,–,–,–
O=c1c2cc(F)ccc2[nH]c(=S)n1Cc1ccc(F)cc1,·,–,–,3.16µM,1.41µM,–
COc1ccccc1OCc1nc(C#N)c(NCc2ccc(C)cc2)o1,·,–,·,·,·,–
COc1ccc(C2(C(=O)O)CCCC2)cc1,–,–,–,–,–,–
COc1ccc(/C=C2\SC(=S)N(CC(=O)N3CCN(C)CC3)C2=O)cc1,–,–,–,–,–,–
CCCn1nnnc1NC(=O)CSc1ccc(Cl)cc1,–,–,–,2.2µM,0.89µM,–
SMILES,GALK inh,rTrxR1 inhibitor,FBPA coupling cs,VP16 counter,RORgamma inh,TrxR1 substrate
N#Cc1ccccc1Cn1c(=O)n(CCCCC(=O)NCc2ccc3c(c2)OCO3)c(=O)c2ccccc21,·,–,·,·,·,–
COCCCn1c(N)c(-c2nc3ccccc3n2C)c2nc3ccccc3nc21,–,–,–,7.08µM,3.98µM,–
FC(F)(F)c1cccc(-c2ccc(/C=N/Nc3nncc(-c4ccccc4)n3)o2)c1,–,–,–,–,–,–
CN(C)S(=O)(=O)c1ccc2nc(NC(=O)c3cccnc3)sc2c1,–,–,–,–,–,–
COc1ccc(OC)c(C(=O)/C=C/c2ccccc2C(F)(F)F)c1,–,–,–,?,13µM,–
COc1ccccc1CN(Cc1cc2cc3c(cc2[nH]c1=O)OCCO3)Cc1nnnn1Cc1ccco1,–,5.6µM,–,–,?,–
COc1cccc(C(C2=C(O)CC(C)(C)CC2=O)C2C(=O)CC(C)(C)CC2=O)c1 (configuration not stated),–,45µM,–,–,?,–
COC(=O)[C@]1(Cc2ccccc2)N[C@H](CN(C)S(=O)(=O)c2ccc(C(F)(F)F)cc2)[C@@H]2C(=O)N(Cc3ccccc3)C(=O)[C@@H]21,·,–,·,·,·,–
C/C(=N\NC(=S)Nc1ccc(F)cc1)c1ccc2c(c1)OCCO2,–,–,–,4µM,1.3µM,–
CCc1ccc(NC(=S)NC2CCN(Cc3ccccc3)CC2)cc1,–,–,–,?,10µM,–
CCC(C)(C)c1ccc(Oc2ccc(N)cc2)cc1,–,–,–,7.9µM,–,–
CN1CCN(c2cc(=O)n(Cc3ccc(F)cc3)c(=O)[nH]2)CC1,–,14µM,–,–,–,–
c1ccc2c(Nc3nc4c(s3)CCCC4)cccc2c1,–,–,·,?,13µM,–
Cc1nc(-c2ccccc2)cc(-c2ccccc2)n1,·,–,·,·,·,–
O=C(Nc1nnc(-c2ccc(Cl)cc2)o1)c1cccc(N2C(=O)CCC2=O)c1,–,–,–,2.24µM,3.16µM,–
CC[N+]1(C)CCC(O)(c2ccc(OC)cc2)C(C(=O)c2ccc(OC)cc2)C1 (configuration not stated),·,0.71µM,·,·,·,–
O=C(CCn1[nH]c(=O)c2ccccc2c1=O)OC1CCCCC1,–,–,–,22µM,?,–
CCn1c(COc2cccc(C)c2)nc2ccccc21,–,–,–,?,10µM,–
COc1cc(/C=C/C(=O)c2c(O)ccc3c(C)cc(=O)oc23)ccc1O,–,?,–,?,13µM,–
COc1ccc(/C=N/NC(=O)c2[nH]c3ccc(Br)cc3c2-c2ccccc2)cc1,–,?,–,11µM,10µM,–
COc1ccc(NC(=O)COC(=O)/C=C/C(=O)OCC(=O)Nc2ccc(OC)c(Cl)c2)cc1Cl,–,–,–,–,–[10 µM],–
O=c1c2cc3c(cc2n(Cc2cccc(Cl)c2)c(=O)n1Cc1nc(-c2ccccc2)no1)OCO3,·,–,·,·,·,–
COc1cc(-c2c(-c3cccc(C)c3)oc3ccccc23)cc(OC)c1OC,·,–,–,–,–,–
CCOc1ccc(C(=O)NCc2ccc3c(c2)OCO3)cc1,–,–,–,–,–,–
